Each structure is given as a SMILES string. Compounds without any hit were thinned out: in the full panel of roughly 83,000, 20% have a hit.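 96-well plates, one dose, 48 hours. Percent growth reported; active if below 10.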 A number with no mark means an inactive call. The source made the active and inactive calls.

What all share (assay): NCI-60 one-dose screen, 48 h (100 = growth as untreated, 0 = no growth, -100 = all killed)
Test [1] deals with T-47D breast. The conditions noted are these: 10 µM unless noted.
The test system of test [2] is BT-549 breast. Particulars: 10 µM unless noted.
Test [3] relates to MDA-MB-435 melanoma. The conditions noted are these: 10 µM unless noted.
The test system of test [4] is SW-620 colon. Particulars: 10 µM unless noted.
The subject of test [5] is MCF7 breast. Particulars: 10 µM unless noted.
Test [6] has as its system HCT-116 colon. Particulars: 10 µM unless noted.
For test [7], the system named is HCC-2998 colon. The conditions noted are these: 10 µM.
Test [8] deals with KM12 colon. The conditions noted are these: 10 µM unless noted.

On to `CCOC(=O)C1=C(C)N=C2Sc3cc(OC(F)(F)F)ccc3N2[C@H]1c1ccccn1`, for which the growth is 25.1% in test [1]; 59.4% in test [2]; 51.1% in test [3]; 23.6% in test [4]; 41.3% in test [5]; 24.2% in test [6]. In addition, the growth was 69.4% in test [7] and 32.3% in test [8].

Regarding `Cc1cc(-c2cc(OC(=O)c3ccccc3)ccc2Cl)cc2nnc(Nc3ccc(OCCN4CCCC4)cc3)nc12`, the growth is 91.8% in test [1]; 110% in test [2]; -70.6% (active) in test [3]; 105% in test [4]; 3.92% (active) in test [5]; 55.5% in test [6]. The growth is 109% in test [7] and 90.5% in test [8].

With `Cn1ccnc1C(=O)/C=C/c1ccc(CC(=O)Nc2ccc(C(F)(F)F)cc2)cc1`, the growth in test [1] is 3.52% (active); in test [2], 3.71% (active); in test [3] it was 30.6%; in test [4], 7.25% (active); in test [5], 8.41% (active); in test [6] it was 6.67% (active). Besides, the growth in test [7] is 0.221% (active); in test [8], 4.24% (active).

On to `C#Cc1cccc(Nc2ncnc3cc(OCCOC)c(OCCOC)cc23)c1`, for which the growth in test [1] was 30.9%; in test [2], 68.6%; in test [3], 74.7%; in test [4] it was 74.6%; in test [5], 88.3%; in test [6], 54.1%. Besides, the growth in test [7] was 94.8%; in test [8], 77.8%.

For the compound `COc1ccc2c(c1OC)C(=O)O[C@@H]2[C@H]1c2c(c(C#CC#Cc3ccc(F)c(F)c3)c3c(c2OC)OCO3)CCN1C`, the growth in test [1] is 69.6%; in test [2], 78.2%; in test [3], 89.7%; in test [4], 104%; in test [5] it was 94%; in test [6], 59.8%. The growth is 88.5% in test [7] and 83% in test [8].

As to `CCc1ccc(/C=C/c2ccc(O)c3ncccc23)[n+](C)c1`, the growth in test [1] was 31.2%; in test [2], 65.9%; in test [3], 59.4%; in test [4] it was 40.7%; in test [5], 53.8%; in test [6], 18.3%. The growth is 31.6% in test [7] and 40.2% in test [8].

For `CCn1c(-c2nonc2N)nc2c(C#CC(C)(C)O)ncc(OC[C@H]3CCCNC3)c21`, the growth is 66.7% in test [1]; 49.6% in test [2]; 75.3% in test [3]; 46.1% in test [4]; 15.6% in test [5]; 44.5% in test [6]. For the same compound, the growth was 81.4% in test [7] and 35.9% in test [8].

As to `CCc1nc2cc(F)c(/C=C/C(=O)NO)cc2c(=O)n1CCc1ccccc1`, the growth is 2.26% (active) in test [1]; 28.8% in test [2]; 23.8% in test [3]; 9.97% (active) in test [4]; 12.3% in test [5]; 5.01% (active) in test [6]. Besides, the growth in test [7] was 37.3%; in test [8], 25.6%.

With `CC(C)(C)c1cnc(CSc2cnc(NC(=O)C3CCNCC3)s2)o1`, the growth is -7.81% (active) in test [1]; 0.761% (active) in test [2]; -58.7% (active) in test [3]; 5.06% (active) in test [4]; 3.72% (active) in test [5]; 2.22% (active) in test [6]. Besides, the growth was 0.238% (active) in test [7] and 3.58% (active) in test [8].

`Cc1[nH]c(/C=C2\C(=O)Nc3ccc(F)cc32)c(C)c1C(=O)NC[C@H](O)CN1CCOCC1`: the growth was 59.5% in test [1]; 37.8% in test [2]; 18.6% in test [3]; 11.8% in test [4]; 38.4% in test [5]; 10.7% in test [6]. The growth in test [7] is 41%; in test [8] it was 5.33% (active).

Take `N#Cc1ccc(-n2nnc3ccccc32)cc1C#N`: the growth in test [1] was 86.3%; in test [2], 106%; in test [3] it was 85.3%; in test [4] it was 94.4%; in test [5] it was 82%; in test [6] it was 102%. Further, the growth was 104% in test [7] and 96.4% in test [8].

For the compound `CCCCN1CCCC[C@@H]1C(=O)N[C@H](C(=O)N(C)[C@H](CCc1nc(C(=O)N[C@@H](Cc2ccccc2)C[C@H](C)C(=O)OC)cs1)C(C)C)C(C)C`, the growth in test [1] is 45.3%; in test [2], 52.3%; in test [3], -6.94% (active); in test [4] it was 85.3%; in test [5] it was 35.6%; in test [6] it was 41.5%. For the same compound, the growth in test [7] was 67.6%; in test [8] it was 47.7%.

`O=c1sn(-c2cccc3ccccc23)c(=O)n1Cc1ccccc1`: the growth is 91.5% in test [1]; 110% in test [2]; 104% in test [3]; 110% in test [4]; 103% in test [5]; 88.1% in test [6]. For the same compound, the growth in test [7] was 110%; in test [8], 104%.

With `O=C(NC[C@H](O)CO)c1ccncc1Nc1ccc(I)cc1F`, the growth in test [1] is 47.7%; in test [2] it was 88%; in test [3], 35.2%; in test [4], 17.4%; in test [5] it was 49.1%; in test [6] it was 9.79% (active). In addition, the values for the growth in test [7] and in test [8] were 2.1% (active) and 16.6%, respectively.

On to `COc1cnc2c(c1)C(=O)c1c-2n(CCCn2ccnc2)c(=O)c2cc(Cl)ccc12`, for which the growth was -1.88% (active) in test [1]; 13.2% in test [2]; 11% in test [3]; 20.1% in test [4]; 7.47% (active) in test [5]; -20.7% (active) in test [6]. The growth in test [7] was 31.6%; in test [8], 9.84% (active).

Regarding `CO/C=C/C(=O)c1cc2cnc3c(=N)cc(NC(=O)C(C)C)c([nH]1)c23`, the growth in test [1] is -53.1% (active); in test [2], -58.9% (active); in test [3] it was -27.5% (active); in test [4], -47.8% (active); in test [5], 1.14% (active); in test [6], -55.4% (active). Also, the growth in test [7] was -21% (active); in test [8] it was -23.9% (active).
